Data from PMC5540273 (PLoS ONE, 2017).

Legend:
Conditions in all cases: concentration: 1 μM, replicates: in singlicate; n = 1
[1] = tested on: AKT3
[2] = tested on: ALK
[3] = tested on: T1, AMPK-alpha1
T1 construct: gene PRKAA1

[4] = tested on: T2, AMPK-alpha2
T2 construct: gene PRKAA2

[5] = tested on: ANKK1
[6] = tested on: T3, ARK5
T3 construct: gene NUAK1

[7] = tested on: T4, ASK1
T4 construct: gene MAP3K5

[8] = tested on: T5, ASK2
T5 construct: gene MAP3K6

[9] = tested on: AURKA
[10] = tested on: AURKB
[11] = tested on: AURKC
[12] = tested on: AXL
[13] = tested on: T6, BIKE
T6 construct: gene BMP2K

[14] = tested on: BLK
[15] = tested on: BMPR1A
[16] = tested on: BMPR1B
[17] = tested on: BMPR2
[18] = tested on: BMX
[19] = tested on: BRAF
[20] = tested on: T7, BRK
T7 construct: gene PTK6
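Note: KINOMEscan kinase panel screen.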

SMILES	%Inh [1]	%Inh [2]	%Inh [3]	%Inh [4]	%Inh [5]	%Inh [6]	%Inh [7]	%Inh [8]	%Inh [9]	%Inh [10]	%Inh [11]	%Inh [12]	%Inh [13]	%Inh [14]	%Inh [15]	%Inh [16]	%Inh [17]	%Inh [18]	%Inh [19]	%Inh [20]
COc1cc2ncnc(Nc3ccc(OCc4ccccc4Br)c(Cl)c3)c2cc1OC.Cl [GI261590]	0%	39%	11%	0%	0%	3%	10%	0%	1%	35%	42%	19%	5%	49%	0%	0%	15%	4%	7%	66%
Cl.Cn1ccc(-c2cccc(Nc3ccnc4cc(-c5nccs5)ccc34)c2)n1 [GW525701]	0%	28%	0%	14%	8%	0%	9%	0%	0%	28%	0%	0%	0%	15%	0%	0%	16%	0%	0%	5%
Fc1cccc(COc2ccc(Nc3ncnc4nn5ccccc5c34)cc2Cl)c1 [GW689066]	0%	26%	0%	0%	0%	11%	8%	0%	0%	0%	6%	0%	15%	57%	0%	0%	4%	5%	0%	0%
COc1ccc(-c2oc3ncnc(N)c3c2-c2ccc(OC)cc2)cc1 [SB-589132]	0%	32%	0%	10%	0%	13%	11%	7%	0%	30%	0%	13%	0%	66%	0%	0%	30%	0%	38%	15%
Fc1ccc(Nc2nccc(-c3c(-c4ccc(Cl)cc4)nn4ncccc34)n2)cc1F [GW829058]	15%	43%	17%	0%	10%	0%	2%	26%	32%	27%	0%	1%	0%	0%	18%	18%	32%	5%	37%	6%
O=C(Nc1ccccc1)Nc1ccc(Oc2ccc3nccn3n2)cc1	10%	0%	25%	0%	0%	0%	8%	0%	0%	68%	16%	0%	0%	13%	18%	6%	0%	8%	0%	0%
CS(=O)(=O)CCNCc1ccc(-c2ccc3ncnc(Nc4ccc(OCc5ccccc5)c(Cl)c4)c3c2)o1.Cl [GW574783]	27%	18%	9%	24%	0%	18%	0%	0%	0%	4%	2%	42%	19%	49%	0%	0%	0%	19%	9%	0%
Cl.O=S(=O)(c1cccc(F)c1)c1ccc(Nc2ncnc3cc(Br)sc23)cc1Cl [GSK306886]	0%	14%	0%	0%	3%	10%	8%	0%	30%	0%	0%	0%	0%	10%	0%	0%	0%	15%	0%	0%
CN1CCC(n2cnc(-c3ccc(F)cc3)c2-c2ccnc(NC3CCNCC3)n2)CC1 [SB-229482]	32%	22%	0%	12%	0%	0%	0%	0%	34%	40%	0%	48%	0%	10%	6%	0%	1%	0%	0%	0%
